From PubChem BioAssay AID1159580 (chemical genetic matrix, 2015)
The whole screen tested about 5,500 compounds, of which about 2,000 (36%) were called active. Another 18% or so got no clear call; they are omitted. No stated cut-off is given here; in the data, active means normalized growth mostly below about 0.91 (no sharp cut-off); inconclusive means no clear call, values can overlap the other calls; inactive means mostly above about 0.92. The list shows a part of the results.

Assay: chemical genetic growth profiling, strain panel (AID 1159580);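 further: tested at 20 µM; growth read once vehicle control cultures reached saturation at 30 °C; 1 = growth at the plate median or of vehicle wells; lower values mean less growth of the strain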
Settings: S. cerevisiae deletion strains, growth OD

Measured: normalized growth

CCCCCc1ccc(-c2nc(SCC(C)=O)n[nH]2)cc1
inactive: locus YAR019C, strain CDC15, hits give low values 0.933 | locus YBL105C, strain PKC1, hits give low values 0.95 | locus YBR135W, strain CKS1, hits give low values 0.959 | locus YBR136W, strain MEC1, hits give low values 0.948 | locus YBR160W, strain CDC28, hits give low values 0.947 | locus YDL017W, strain CDC7, hits give low values 0.957 | locus YDL028C, strain MPS1, hits give low values 0.932 | locus YDL101C, strain DUN1, hits give low values 0.956 | locus YDL108W, strain KIN28, hits give low values 0.949 | locus YDL132W, strain cdc53, hits give low values 0.971 | locus YDL214C, strain PRR2, hits give low values 0.835 | locus YDR052C, strain DBF4, hits give low values 0.97 | locus YDR054C, strain cdc34, hits give low values 0.922 | locus YDR226W, strain ADK1, hits give low values 0.942 | locus YDR477W, strain SNF1, hits give low values 0.773 | locus YER123W, strain YCK3, hits give low values 0.761 | locus YER133W, strain GLC7, hits give low values 0.838 | locus YFL009W, strain cdc4, hits give low values 0.926 | locus YFL029C, strain CAK1, hits give low values 0.938 | locus YFR003C, strain YPI1, hits give low values 0.96 | locus YFR019W, strain FAB1, hits give low values 0.885 | locus YFR028C, strain CDC14, hits give low values 0.962 | locus YGR040W, strain KSS1, hits give low values 0.748 | locus YGR052W, strain FMP48, hits give low values 0.734 | locus YGR092W, strain DBF2, hits give low values 0.662 | locus YHR079C, strain IRE1, hits give low values 0.636 | locus YHR082C, strain KSP1, hits give low values 0.825 | locus YHR205W, strain SCH9, hits give low values 0.799 | locus YIL147C, strain SLN1, hits give low values 0.937 | locus YJL095W, strain BCK1, hits give low values 0.658 | locus YJL128C, strain PBS2, hits give low values 0.846 | locus YJL157C, strain FAR1, hits give low values 0.85 | locus YJR016C, strain ILV3, hits give low values 0.953 | locus YJR066W, strain TOR1 (second series), hits give low values 0.73 | locus YJR066W, strain TOR1, hits give low values 0.721 | locus YKL067W, strain YNK1, hits give low values 0.831 | locus YKL193C, strain SDS22, hits give low values 0.95 | locus YKL203C, strain TOR2, hits give low values 0.875 | locus YLR133W, strain CKI1, hits give low values 0.86 | locus YLR403W, strain SFP1, hits give low values 0.829 | locus YML070W, strain DAK1, hits give low values 0.784 | locus YMR001C, strain CDC5, hits give low values 0.94 | locus YMR205C, strain PFK2 (second series), hits give low values 0.864 | locus YMR277W, strain FCP1, hits give low values 0.932 | locus YNL006W, strain LST8, hits give low values 0.947 | locus YNL020C, strain ARK1, hits give low values 0.856 | locus YNL161W, strain CBK1, hits give low values 0.958 | locus YNL183C, strain NPR1, hits give low values 0.767 | locus YNL207W, strain RIO2, hits give low values 0.947 | locus YNL222W, strain SSU72, hits give low values 0.948 | locus YNL307C, strain MCK1 (second series), hits give low values 0.826 | locus YOL078W, strain AVO1, hits give low values 0.963 | locus YOL136C, strain PFK27, hits give low values 0.82 | locus YOR061W, strain CKA2, hits give low values 0.8 | locus YOR119C, strain RIO1, hits give low values 0.779 | locus YOR231W, strain MKK1, hits give low values 0.661 | locus YOR329C, strain SCD5, hits give low values 0.949 | locus YPL031C, strain PHO85, hits give low values 0.749 | locus YPL153C, strain RAD53, hits give low values 0.688 | locus YPL204W, strain HRR25, hits give low values 0.702 | locus YPL209C, strain IPL1, hits give low values 0.96 | locus YPR025C, strain CCL1, hits give low values 0.954 | locus YPR106W, strain ISR1, hits give low values 0.928 | locus YPR111W, strain DBF20, hits give low values 0.913 | strain NNK1, hits give low values 0.934 | strain TSCII, hits give low values 0.936
active: locus YHR030C, strain SLT2, hits give low values 0.565 | locus YKL048C, strain ELM1, hits give low values 0.688 | locus YKL101W, strain HSL1, hits give low values 0.714 | locus YLR113W, strain HOG1, hits give low values 0.585 | locus YPL256C, strain CLN2, hits give low values 0.6
